This passage reports Potency, activity change, negative = cytotoxicity and outcome results from PubChem BioAssay (NCATS).

Unmarked numbers belong to inactive results. Results filed as inconclusive are left out. The source made the active and inactive calls. Unless noted, the call rests on the fitted dose curve; in most records, active means well fitted curve in the direction sought with a large enough effect; inconclusive means small, poorly fitted or top-dose-only effect, or another doubt; inactive means no such curve, though single readings can be large; an effect the other way counts as inactive or inconclusive. Bounds are passed on as bounds.

Experiment [1] addresses Mitogen-activated protein kinase 10 (Mus musculus) (UniProt Q61831). The experiment is described as follows: JNK3 AlphaScreen Assay (AID 530; active means well fitted curve in either direction with a large enough effect, not every such curve was filed as active;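 further: kinase came from lysate of stimulated human HepG2 cells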; further: potency means the concentration at half of the fitted maximal effect). Particulars: JNK3 lysate, c-Jun phosphorylation; series mostly up to 25.6 µM. The procedure, abridged: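 Biotinylated GST-cJun(1-79) served as substrate for JNK3 in HepG2 lysates stimulated with IL-1beta and TNF-alpha. ATP was 10 uM final, pH 7.6. Ser73 phosphorylation was quantified by AlphaScreen (680 nm excitation).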
For orientation: Alpha assays give light when donor and acceptor beads are brought close together.

The nature of experiment [2]: Cell Viability - N2a (AID 540). Further: nearly all actives have a fitted effect of over 45% in size. Further: potency means the concentration at half of the fitted maximal effect.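 On activity change, negative = cytotoxicity: plate controls were DMSO alone for no effect and tamoxifen control for full effect.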 Particulars: N2a mouse neuroblastoma cell viability; activity change, negative = cytotoxicity: at 92.2 µM (top of the series). A digest of the protocol: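 N2a mouse neuroblastoma, 1500 cells/well, 5 hr settle; compound 40 hr, 37 °C; CellTiter-Glo 20 min RT; luminescence; Hill-fit AC50.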
Experiment [3] can be described thus: Cell Viability - NIH 3T3 (AID 541).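 Further: cells exposed to compound for 40 hours; nearly all actives have a fitted effect of over 25% in size.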 Further: potency means the concentration at half of the fitted maximal effect.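 On activity change, negative = cytotoxicity: plate controls were DMSO alone for no effect and tamoxifen positive control for full effect.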 Particulars: NIH 3T3 cell viability, qHTS; activity change, negative = cytotoxicity: at 92.2 µM (top of the series). A digest of the protocol: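 qHTS format; 40 hr compound exposure, 37 °C; CellTiter-Glo luminescence (cellular ATP) read-out after 20 min at RT. Decrease in ATP = cytotoxicity; AC50 from standard Hill fit.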
The nature of experiment [4]: Cell Viability - H-4-II-E (AID 543).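 Further: cells exposed to compound for 40 hours; nearly all actives have a fitted effect of over 35% in size.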 Further: potency means the concentration at half of the fitted maximal effect. The following applies: H-4-II-E rat hepatoma viability; series mostly up to 92.2 µM. The procedure, abridged: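 qHTS, rat hepatoma H-4-II-E, 1500 cells/well; 40 hr compound exposure, 37 °C; CellTiter-Glo ATP luminescence after 20 min RT; AC50 by standard Hill fit.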
Experiment [5] is described as follows: Cell Viability - SH-SY5Y (AID 544).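 Further: cells exposed to compound for 40 hours; nearly all actives have a fitted effect of over 55% in size.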 Further: potency means the concentration at half of the fitted maximal effect. Particulars: SH-SY5Y neuroblastoma cell viability; viability change, negative = cytotoxic: at 92.2 µM (top of the series). The procedure, abridged: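 SH-SY5Y, 1500 cells/well, 5 hr pre-incubation 37 °C; cpd 40 hr 37 °C; CellTiter-Glo 20 min RT; luminescence (ATP) read. qHTS concentration-response, Hill fit → AC50. Tamoxifen, doxorubicin as positive controls.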

A short description of experiment [6]: Cell Viability - Renal Proximal Tubule (AID 545).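 Further: cells exposed to compound for 40 hours; nearly all actives have a fitted effect of over 40% in size.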 Further: potency means the concentration at half of the fitted maximal effect. The following applies: renal proximal tubule cells viability, primary cells of rat origin; series mostly up to 91.7 µM. A digest of the protocol: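 Primary rat renal proximal tubule cells (1000/well) were treated with compounds for 40 hr at 37 °C in complete medium. Intracellular ATP was measured by CellTiter-Glo luminescence, and AC50 values came from Hill-equation fits of concentration-response data.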

A short description of experiment [7]: Cell Viability - Mesenchymal (AID 546).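 Further: cells exposed to compound for 40 hours before reading.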 Further: potency means the concentration at half of the fitted maximal effect. Particulars: mesenchymal cells viability, qHTS; series mostly up to 91.7 µM. The procedure, abridged: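 In this qHTS cytotoxicity format, glomerulus-derived human mesenchymal kidney cells received compound for 40 hr, then luciferase-based ATP quantitation. Concentration-response data were fitted with the Hill equation.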
On the technique in general: In qHTS, concentration-response curves come from the screen itself.

Experiment [8] is described as follows: Cellular Toxicity (caspase-3) HepG2 (AID 654). Further: potency means the concentration at half of the fitted maximal effect.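 On caspase-3 activation: cells exposed to compound for 16 hours before reading; 0% = DMSO alone and 100% = caspase signal from 100 µM tamoxifen.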 The following applies: HepG2 caspase-3 activation, luminescence; series mostly up to 92.2 µM. The procedure, abridged:
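Luminescent Caspase-Glo 3/7 readout after 16 hr compound exposure of human hepatocellular carcinoma HepG2 cells at 37 °C; qHTS concentration-response, normalized DMSO = 0%, 100 uM tamoxifen = 100%; AC50 by standard Hill equation.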

A short description of experiment [9]: Cellular Toxicity (caspase-3) Jurkat (AID 655).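 Further: cells exposed to compound for 16 h at 37 °C before reading.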 Particulars: Jurkat caspase-3 activation, luminescence, DMSO = 0%, tamoxifen = 100%; series mostly up to 92.2 µM. A digest of the protocol:
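Jurkat cells (5000/well) in complete medium were treated with compounds for 16 hr at 37 °C, then Caspase-Glo 3/7 luminescence was read after 20 min at room temperature. Data normalized to DMSO (basal) and 100 uM tamoxifen (100%); AC50 from Hill fit.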

For experiment [10], the target named is Glucocorticoid receptor (Homo sapiens) (UniProt P04150). The experiment is described as follows: GR-EFC Redistribution (AID 451; calls by dose curve; further: potency means the concentration at half of the fitted maximal effect). The following applies: CHO-K1 GR-EFC translocation, beta-gal luminescence, 2 h. The procedure, abridged:
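CHO-K1 cells stably expressing nuclear-localized β-gal enzyme acceptor and GR fused C-terminally to the enzyme donor fragment; ligand-driven nuclear translocation restores β-gal by complementation. Compounds titrated up to 46 uM final, 2 h at 37 °C; luminescence read.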

Sequence of Glucocorticoid receptor (Homo sapiens) (P04150 whole entry, looked up, the tested form may be a part): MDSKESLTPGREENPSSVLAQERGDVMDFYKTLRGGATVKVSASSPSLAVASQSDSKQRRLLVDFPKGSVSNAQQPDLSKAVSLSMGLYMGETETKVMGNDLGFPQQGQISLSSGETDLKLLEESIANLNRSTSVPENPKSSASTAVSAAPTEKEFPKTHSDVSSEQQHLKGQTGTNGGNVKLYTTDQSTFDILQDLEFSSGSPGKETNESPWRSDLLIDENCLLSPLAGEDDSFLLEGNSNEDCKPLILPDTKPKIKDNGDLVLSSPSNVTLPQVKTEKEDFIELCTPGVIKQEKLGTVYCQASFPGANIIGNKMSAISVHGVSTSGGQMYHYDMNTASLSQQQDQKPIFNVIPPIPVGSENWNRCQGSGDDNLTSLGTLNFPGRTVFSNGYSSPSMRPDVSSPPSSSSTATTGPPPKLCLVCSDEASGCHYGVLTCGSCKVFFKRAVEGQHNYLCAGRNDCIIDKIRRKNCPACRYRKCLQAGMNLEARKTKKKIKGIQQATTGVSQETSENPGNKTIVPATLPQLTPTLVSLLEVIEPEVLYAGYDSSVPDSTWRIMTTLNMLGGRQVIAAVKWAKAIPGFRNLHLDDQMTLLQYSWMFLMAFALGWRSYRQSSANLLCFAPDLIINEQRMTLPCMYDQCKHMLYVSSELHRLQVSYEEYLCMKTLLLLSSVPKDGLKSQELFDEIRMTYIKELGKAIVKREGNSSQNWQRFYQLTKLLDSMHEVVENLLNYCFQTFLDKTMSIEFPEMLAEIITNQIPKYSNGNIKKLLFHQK

For `Cc1ccnc2c1NC(=O)c1cccnc1N2C1CC1`, the Potency entry in experiment [1], in experiment [2], in [4], in experiment [5], in [6] and in experiment [7] was “inactive” in each case. In addition, the Potency result in experiment [8] was “inactive”. Moreover, the activity change, negative = cytotoxicity in experiment [3] is -11%. Also, the compound was classed as inactive in experiment [9].
As for `Cc1nnc(NS(=O)(=O)c2ccc(N)cc2)s1`, the Potency result in [1], in experiment [2], in [4], in experiment [5], in experiment [6] and in experiment [7] was “inactive” in each case. Also, the Potency entry in experiment [8] was “inactive”. Further, the activity change, negative = cytotoxicity in experiment [3] was -22.7%. Besides, in experiment [9], the result was inactive.
In the case of `CN(C)c1ccc(C(=C2C=CC(=[N+](C)C)C=C2)c2ccc(N(C)C)cc2)cc1`, the Potency was 2 µM (active) in experiment [1]; 0.794 µM (active) in experiment [2]; 1 µM (active) in experiment [3]; 2 µM (active) in [4]; 1.58 µM (active) in [5]; 12.6 µM (active) in [6]. The Potency is 2.51 µM (active) in experiment [7] and 31.6 µM (active) in [8].
For the compound `CCOC(=O)c1ccc(OC(=O)CCCCCN=C(N)N)cc1`, in [1], the Potency entry is “inactive”.
Turning to `N=C(N)c1ccc(OCCCCCOc2ccc(C(=N)N)cc2)cc1`, the results for the Potency in experiment [10] and in experiment [2] were over 20.6 µM and 15.8 µM (active), respectively. Further, the Potency result in experiment [1], in experiment [5] and in experiment [8] was “inactive” throughout. The activity change, negative = cytotoxicity in [3] was -80.1% (active). The compound was called inactive in experiment [9].
As to `O=C(O)c1cc(=O)[nH]c(=O)[nH]1`, the Potency result in experiment [1], in [2], in experiment [4], in experiment [5], in experiment [6] and in experiment [7] was “inactive” each time. Moreover, in experiment [8], the Potency entry was “inactive”. In experiment [3], the activity change, negative = cytotoxicity was -4.07%. Moreover, the result in [9] was inactive.
`Cc1cc(NS(=O)(=O)c2ccc(N)cc2)no1`: the Potency in experiment [10] was over 20.6 µM. The Potency result in experiment [1], in [2], in experiment [4], in [5], in experiment [6] and in experiment [7] was “inactive” throughout. For the same compound, the Potency entry in experiment [8] is “inactive”. The activity change, negative = cytotoxicity in experiment [3] is -14.5%. The compound was classed as inactive in experiment [9].
For `CC(=O)Oc1ccccc1C(=O)Nc1ncc([N+](=O)[O-])s1`, the Potency in experiment [2] was 25.1 µM (active); in experiment [3] it was 31.6 µM (active); in experiment [4] it was 31.6 µM (active); in experiment [5], 25.1 µM (active); in experiment [6], 25.1 µM (active). Also, the Potency entry in [8] is “inactive”. In addition, the result in [9] was inactive.
As to `Clc1ccccc1CN1CCc2sccc2C1`, the Potency result in experiment [1] is “inactive”.
For the compound `C[C@]12C=CC(=O)C=C1CC[C@@H]1[C@@H]2C(=O)C[C@@]2(C)[C@H]1CC[C@]2(O)C(=O)CO`, the Potency result in experiment [1], in experiment [2], in [4], in [5], in [6] and in [7] was “inactive” each time. Besides, in [8], the Potency result is “inactive”. In addition, in experiment [3], the activity change, negative = cytotoxicity is -17%. Also, in [9], the result was inactive.
Take `O=C(O)c1cn(C2CC2)c2cc(N3CCNCC3)c(F)cc2c1=O`: in experiment [1], the Potency result was “inactive”.
In the case of `CCc1cc(C(N)=S)ccn1`, the Potency in experiment [10] is over 20.6 µM. The Potency entry in [1], in [2], in experiment [4], in [5], in experiment [6] and in experiment [7] was “inactive” throughout. The Potency entry in experiment [8] was “inactive”. In addition, the activity change, negative = cytotoxicity in [3] was -7.33%. In addition, in experiment [9], the call was inactive.
`Cc1noc(NS(=O)(=O)c2ccc(N)cc2)c1C`: the Potency result in [1], in [2], in experiment [4], in experiment [5], in experiment [6] and in experiment [7] was “inactive” in each case. Besides, in [8], the Potency entry is “inactive”. Further, the activity change, negative = cytotoxicity in experiment [3] was -8.82%. For the same compound, the compound was called inactive in [9].
Take `O=C(O)c1cccnc1`: the Potency result in [1] was “inactive”.
Consider `O=C(N[C@H](CO)[C@H](O)c1ccc([N+](=O)[O-])cc1)C(Cl)Cl`, for which the Potency result in experiment [1], in experiment [2], in experiment [4], in [5], in experiment [6] and in [7] was “inactive” throughout. The Potency entry in [8] is “inactive”. Further, the activity change, negative = cytotoxicity in experiment [3] was -14.2%. The outcome in [9] was inactive.
As to `CC[C@H](C)C(=O)O[C@H]1C[C@@H](C)C=C2C=C[C@H](C)[C@H](CC[C@@H]3C[C@@H](O)CC(=O)O3)[C@H]21`, the Potency entry in experiment [1] is “inactive”. Besides, the Potency in experiment [2] is 2 µM (active); in experiment [4] it was 7.94 µM (active); in experiment [6], 2 µM (active); in experiment [7] it was 7.94 µM (active). Moreover, the activity change, negative = cytotoxicity in experiment [3] is -92.8% (active). In addition, the call in [9] was inactive.
